Measured values taken from PubChem BioAssay.
A number with no mark means an inactive call. For some assays here: Measured potencies and affinities stand elsewhere. Active and inactive are the calls of the source. Unless noted, no rule for the calls is given here.

Legend:
[1] = antimalarial activity against Dd2 strain (AID 2302;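 active = growth inhibition above 50% at the single 2 µM test dose, taken to imply half-maximal potency below 2 µM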;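 also: 0% = DMSO untreated growth and 100% = chloroquine plus artemisinin killed control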); settings: P. falciparum Dd2 in RBCs, LDH growth readout, 72 h; at 2 µM; active compounds read high
[2] = HepG2 cytotoxicity, primary screen, cytotoxicity control for P. falciparum antimalarial project, cell-based, ATP luminescence (AID 2303;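 active = inhibition above 50%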;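 also: 0% = DMSO wells and 100% = digitonin-killed cells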); settings: HepG2 viability, 24-48 h, at 10 µM, active compounds read high
[3] = target: L-lactate dehydrogenase (Plasmodium falciparum (isolate CDC / Honduras)) (UniProt Q27743); assay: PfLDH activity inhibition – cell lysate, 3D7 strain, counter-screen for P. falciparum growth inhibition project (AID 2304);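 also: 0% = vehicle and 100% = reference inhibitor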; settings: P. falciparum 3D7 crude extract, LDH APAD/NBT absorbance; at 2 µM; active compounds read high
[4] = inhibition of 3D7 malaria parasite growth – strain 3D7 (AID 2306);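 also: 0% = DMSO wells and 100% = chloroquine plus artemisinin control wells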; settings: P. falciparum 3D7 erythrocytic growth, LDH absorbance, 72 h; at 2 µM; active compounds read high
[5] = target: Calcium-dependent protein kinase 1 (Plasmodium falciparum (isolate 3D7)) (UniProt P62344); assay: PfCDPK1 kinase inhibitors, biochemical, TCAMS library (AID 1159585; cut-off not given, nearly all actives have IC50 up to about 0.98 µM;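 also: inhibitors leave more ATP so luminescence rises with inhibition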); settings: recombinant PfCDPK1, Kinase-Glo ATP depletion luminescence
[6] = target: Plasmodium falciparum protein kinase 6 (PK6, PF3D7_1337100) (UniProt Q8IDW1); assay: PfPK6 kinase inhibitors, biochemical, TCAMS library (AID 1159586); settings: recombinant PfPK6, Kinase-Glo ATP depletion luminescence
[7] = target: Protein kinase 7 (PK7), Plasmodium falciparum 3D7 (PF3D7_0213400) (UniProt Q7YTF7); assay: inhibition of Plasmodium PK7 catalytic activity – biochemical, TCAMS antimalarial set, Kinase-Glo luminescence (AID 1159587); settings: recombinant PfPK7, Kinase-Glo ATP depletion luminescence
[8] = target: Calcium-dependent protein kinase 4 (Plasmodium falciparum (isolate 3D7)) (UniProt Q8IBS5); assay: PfCDPK4 kinase inhibitors, biochemical, TCAMS library (AID 1159588; cut-off not given, nearly all actives have IC50 up to about 0.91 µM); settings: recombinant PfCDPK4, Kinase-Glo ATP depletion luminescence
Chain of Calcium-dependent protein kinase 4 (Plasmodium falciparum (isolate 3D7)) (Q8IBS5 whole entry, looked up): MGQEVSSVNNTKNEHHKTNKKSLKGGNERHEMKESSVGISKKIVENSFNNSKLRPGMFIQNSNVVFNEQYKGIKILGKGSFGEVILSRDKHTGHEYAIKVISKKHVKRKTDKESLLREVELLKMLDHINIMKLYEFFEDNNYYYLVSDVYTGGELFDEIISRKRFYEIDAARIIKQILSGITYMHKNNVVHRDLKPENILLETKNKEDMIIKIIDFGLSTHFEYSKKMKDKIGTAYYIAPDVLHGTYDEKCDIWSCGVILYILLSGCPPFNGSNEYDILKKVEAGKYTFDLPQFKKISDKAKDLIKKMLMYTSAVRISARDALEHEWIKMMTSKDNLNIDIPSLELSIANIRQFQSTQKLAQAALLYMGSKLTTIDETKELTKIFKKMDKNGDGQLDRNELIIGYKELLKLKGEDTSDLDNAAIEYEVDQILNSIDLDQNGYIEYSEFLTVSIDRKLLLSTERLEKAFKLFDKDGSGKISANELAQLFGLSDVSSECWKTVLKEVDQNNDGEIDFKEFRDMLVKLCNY

Chain of Plasmodium falciparum protein kinase 6 (PK6, PF3D7_1337100) (Q8IDW1 1-305): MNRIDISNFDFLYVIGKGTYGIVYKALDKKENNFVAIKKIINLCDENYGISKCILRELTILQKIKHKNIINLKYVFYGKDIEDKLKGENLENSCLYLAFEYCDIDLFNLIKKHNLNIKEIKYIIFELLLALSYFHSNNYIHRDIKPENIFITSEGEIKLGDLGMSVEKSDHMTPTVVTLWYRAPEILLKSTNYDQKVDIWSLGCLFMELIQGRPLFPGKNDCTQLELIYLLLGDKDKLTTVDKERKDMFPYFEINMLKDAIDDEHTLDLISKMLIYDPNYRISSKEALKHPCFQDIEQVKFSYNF
Chain of L-lactate dehydrogenase (Plasmodium falciparum (isolate CDC / Honduras)) (Q27743 whole entry, looked up): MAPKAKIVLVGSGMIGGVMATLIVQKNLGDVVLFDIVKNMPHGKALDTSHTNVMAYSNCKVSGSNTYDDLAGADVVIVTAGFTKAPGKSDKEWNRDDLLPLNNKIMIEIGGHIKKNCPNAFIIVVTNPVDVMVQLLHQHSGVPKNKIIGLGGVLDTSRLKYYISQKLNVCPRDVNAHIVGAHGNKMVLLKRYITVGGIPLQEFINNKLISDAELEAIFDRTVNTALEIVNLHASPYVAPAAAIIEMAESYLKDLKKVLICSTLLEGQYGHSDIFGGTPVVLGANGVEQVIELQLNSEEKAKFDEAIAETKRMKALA
Chain of Protein kinase 7 (PK7), Plasmodium falciparum 3D7 (PF3D7_0213400) (Q7YTF7 1-343): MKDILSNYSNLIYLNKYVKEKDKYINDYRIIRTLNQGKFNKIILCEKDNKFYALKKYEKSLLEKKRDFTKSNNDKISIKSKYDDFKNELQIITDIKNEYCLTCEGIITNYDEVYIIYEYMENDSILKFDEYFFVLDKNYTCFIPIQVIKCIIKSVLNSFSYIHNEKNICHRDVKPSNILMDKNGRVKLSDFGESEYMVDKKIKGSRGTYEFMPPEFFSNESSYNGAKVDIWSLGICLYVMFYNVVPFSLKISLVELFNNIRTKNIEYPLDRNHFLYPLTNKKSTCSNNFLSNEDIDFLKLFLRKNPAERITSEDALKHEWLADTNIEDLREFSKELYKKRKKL
Chain of Calcium-dependent protein kinase 1 (Plasmodium falciparum (isolate 3D7)) (P62344 whole entry, looked up): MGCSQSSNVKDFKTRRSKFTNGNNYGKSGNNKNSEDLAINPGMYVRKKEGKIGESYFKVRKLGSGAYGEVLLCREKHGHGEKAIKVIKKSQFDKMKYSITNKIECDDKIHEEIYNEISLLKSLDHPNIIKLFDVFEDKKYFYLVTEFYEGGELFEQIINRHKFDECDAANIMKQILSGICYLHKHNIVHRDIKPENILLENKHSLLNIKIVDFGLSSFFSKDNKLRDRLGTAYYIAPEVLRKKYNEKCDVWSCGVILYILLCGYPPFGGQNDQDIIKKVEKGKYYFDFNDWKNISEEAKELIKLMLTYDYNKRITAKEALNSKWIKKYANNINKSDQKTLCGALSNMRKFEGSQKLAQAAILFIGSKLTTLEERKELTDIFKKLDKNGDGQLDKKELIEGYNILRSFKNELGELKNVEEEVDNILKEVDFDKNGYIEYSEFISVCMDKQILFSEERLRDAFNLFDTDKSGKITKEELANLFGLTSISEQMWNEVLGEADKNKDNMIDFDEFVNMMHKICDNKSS

Compound	growth inhibition [1]	inhibition [2]	inhibition [3]	growth inhibition [4]	outcome [5]	outcome [6]	outcome [7]	outcome [8]
CC(C)Sc1nc(-c2ccccc2)nc2c1COC(C)(C)C2	41%	2%	-4%	98% (active)	inactive	inactive	inactive	inactive
Cc1cc(N)ncc1-c1ccc(NC(=O)Nc2cc(C(F)(F)F)ccc2F)cc1	23%	15%	3%	100% (active)	inactive	inactive	inactive	inactive
Cc1nnc(Sc2ncnc3scc(-c4ccc(F)cc4)c23)s1	50% (active)	13%	4%	99% (active)	inactive	inactive	inactive	inactive
CCN(CC)CCOc1ccc(NC(=O)c2oc3ccccc3c2C=Cc2ccccc2)cc1	54% (active)	51% (active)	-2%	98% (active)	inactive	inactive	inactive	inactive
Cc1ccccc1Oc1nc2ccccc2nc1SCC(=O)NC(C)C	55% (active)	-14%	-1%	97% (active)	inactive	inactive	inactive	inactive
Nc1c2c(nc3ccc(C(=O)Nc4ccc(Br)cc4)cc13)CCCC2	99% (active)	40%	1%	102% (active)	inactive	inactive	inactive	inactive
Fc1cccc(-c2ccc3c(c2)CC(NCc2c[nH]c4cnccc24)C3)c1 (stereo not given)	68% (active)	24%	-1%	100% (active)	inactive	inactive	inactive	inactive
CC(C)CNC(=O)c1ccnc(-c2ccc(CNCCCc3ccccc3)cc2)c1	22%	12%	-3%	99% (active)	inactive	inactive	inactive	inactive
CCN1CCN(CCCNc2c3ccccc3nc3ccccc23)CC1	3%	44%	-1%	100% (active)	inactive	inactive	inactive	inactive
COc1ccc(CNCCc2cccs2)cc1-c1cccc(S(=O)(=O)NCCN2CCCC2)c1	41%	56% (active)	-1%	98% (active)	inactive	inactive	inactive	inactive
COc1ccccc1C(C)NCC(=O)Nc1ccccc1Sc1ccccc1 (stereo not given)	7%	-7%	-1%	89% (active)	inactive	inactive	inactive	inactive
COc1cc2c(Nc3cccc(NC(=O)c4ccccc4)c3)ncnc2cc1OCCCN1CCOCC1	100% (active)	-14%	5%	101% (active)	inactive	inactive	inactive	inactive
CCCCCCN1CCC(NCc2cccc3ccccc23)CC1	12%	21%	0%	95% (active)	inactive	inactive	inactive	inactive
Cc1c(C)n(C2CCCC2)c2ncnc(OC3CCN(CC(=O)NC4CC4)CC3)c12	92% (active)	13%	-4%	95% (active)	inactive	inactive	inactive	inactive
CCOc1ccc(CCC(=O)O)cc1OCC	-3%	60% (active)	6%	94% (active)	inactive	inactive	inactive	inactive
Cc1cc(N[C@@H](Cc2ccccc2)C(=O)NCc2cccc(F)c2)nc(NCC2CCCCC2)n1	42%	43%	-2%	101% (active)	inactive	inactive	inactive	inactive
O=C(c1ccc([N+](=O)[O-])o1)N1CCC(Cc2ccc(C(F)(F)F)cc2)CC1	99% (active)	38%	-2%	101% (active)	inactive	inactive	inactive	inactive
Cc1nc(N)nc(N)c1-c1ccc2ccccc2c1	2%	60% (active)	6%	97% (active)	inactive	inactive	inactive	inactive
COc1cc(CNCCCNc2cc(=O)c3ccccc3[nH]2)c2c(c1)C(C)CN2C(=O)OC(C)(C)C (stereo not given)	87% (active)	-5%	2%	96% (active)	inactive	inactive	inactive	inactive
O=S(=O)(c1cccc(C(F)(F)F)c1)N1CCC(CO)(Cc2cccc(C(F)(F)F)c2)CC1	79% (active)	3%	0%	100% (active)	inactive	inactive	inactive	inactive

Compound	growth inhibition [1]	inhibition [2]	inhibition [3]	growth inhibition [4]	outcome [5]	outcome [6]	outcome [7]	outcome [8]
COc1ccc(S(=O)(=O)N(CCCN2CCN(C)CC2)Cc2csc(-c3ccc(CNCc4ccccc4)cc3)n2)cc1	86% (active)	10%	6%	88% (active)	inactive	inactive	inactive	inactive
O=C(Nc1ccc(Cl)cc1)Nc1ccc(OCC(O)CN2CCCCC2)cc1 (stereo not given)	13%	18%	-1%	83% (active)	inactive	inactive	inactive	inactive
O=C(Nc1cccc(-c2cc(-c3c(Cl)cccc3Cl)no2)c1)c1cncc(-c2cccs2)c1	39%	-1%	-2%	91% (active)	inactive	inactive	inactive	inactive
O=C(NC1CCN(CCN2CCc3ccccc3CC2)CC1)c1ccc(-c2ccc(C(F)(F)F)cc2)cc1	43%	45%	-4%	99% (active)	inactive	inactive	inactive	inactive
CC(=O)c1cccc2c(NC(=O)Nc3ccc4nccc(N5CCN(C)CC5)c4c3)cccc12	94% (active)	13%	-3%	99% (active)	inactive	inactive	inactive	inactive
COc1cccc(NC(=O)c2cc(C(=O)Nc3cccc(OC)c3)cc([N+](=O)[O-])c2)c1	61% (active)	1%	-3%	99% (active)	inactive	inactive	inactive	inactive
CCCCCCNC(=O)C1Cc2c([nH]c3cc(Cl)ccc23)C2(CCN(CCC)CC2)N1 (stereo not given)	18%	8%	0%	92% (active)	inactive	inactive	inactive	inactive
CS(=O)(=O)c1ccc2nc(-c3cc(-c4ccc(OCCN5CCOCC5)cc4)cnc3N)[nH]c2c1	99% (active)	43%	-4%	100% (active)	inactive	inactive	inactive	inactive
NC(N)=Nc1nc(-c2cccc(NC(=O)C(F)(F)F)c2)cs1	24%	-4%	-2%	94% (active)	inactive	inactive	inactive	inactive
Cn1cncc1C(=O)Nc1ccc(-c2cccc(-c3nc4ccc(F)cc4[nH]3)c2)cc1	23%	5%	2%	102% (active)	inactive	inactive	inactive	inactive
CCOc1ccc(C(=O)Nc2cc3c(c(C(F)(F)F)c2)CCNC3)cc1Cl	1%	4%	-4%	91% (active)	inactive	inactive	inactive	inactive
Cc1cnc(-c2ccc(NC(=O)N3CCc4cc5nccc(N6CCN7CCC[C@H]7C6)c5cc43)c3ccccc23)o1	45%	12%	-1%	100% (active)	inactive	inactive	inactive	inactive
Cc1cc(CN2CC[C@H](NC(=O)c3ccc(Cl)c(Cl)c3)C2)ccc1OCCN1CCNCC1	1%	15%	-1%	94% (active)	inactive	inactive	inactive	inactive
Cc1ccccc1C1CCN(C2CCC(NC(=O)c3cncc(-c4ccccc4)c3)CC2)CC1 (stereo not given)	92% (active)	27%	-1%	101% (active)	inactive	inactive	inactive	inactive
CC(C)(C)c1ccc(-c2cc(C(=O)N[C@@H](CO)C(=O)O)on2)cc1 (tested in a mixture with another compound)	-2%	1%	-1%	87% (active)	inactive	inactive	inactive	inactive
COc1ccccc1-n1c(SCC(=O)Nc2ccccc2F)nc2cccnc21	88% (active)	-21%	0%	96% (active)	inactive	inactive	inactive	inactive
COc1cc2nc(N3CCN(C(=O)c4c(Cl)nsc4-c4ccccc4Cl)CC3)nc(N)c2cc1OC	101% (active)	57% (active)	-6%	100% (active)	inactive	inactive	inactive	inactive
Cc1cc(F)ccc1Nc1nc(N(C)c2ccccc2)c2cc(OCCN(C)C)ccc2n1	55% (active)	37%	3%	94% (active)	inactive	inactive	inactive	inactive
COc1ccc(NC(=O)CSc2nc(-c3ccccc3Cl)ns2)cc1	75% (active)	11%	0%	96% (active)	inactive	inactive	inactive	inactive
CCn1cc2c3c(cc(C(=O)N[C@@H](Cc4ccccc4)[C@H](O)CNCc4cccc(OC)c4)cc31)N(C)S(=O)(=O)CC2	97% (active)	-12%	0%	99% (active)	inactive	inactive	inactive	inactive
